From PubChem BioAssay AID1030 (National Center for Advancing Translational Sciences (NCATS), 2008)
About 16,000 (7.3%) of roughly 220,000 compounds were called active. Another 25% or so got no clear call; they are omitted. The entries come from a sample that favours actives as a whole. A number with no mark means an inactive call. Calls come from the whole dose curve; as a rule, active = well fitted inhibition curve with a large enough effect (not every such curve was filed as active); inconclusive = small, poorly fitted or top-dose-only effect, or another doubt; inactive = no such curve, though single readings can be large or run the other way.

Target: Aldehyde dehydrogenase 1A1 (Homo sapiens) (UniProt P00352)
Sequence (P00352 whole entry, looked up): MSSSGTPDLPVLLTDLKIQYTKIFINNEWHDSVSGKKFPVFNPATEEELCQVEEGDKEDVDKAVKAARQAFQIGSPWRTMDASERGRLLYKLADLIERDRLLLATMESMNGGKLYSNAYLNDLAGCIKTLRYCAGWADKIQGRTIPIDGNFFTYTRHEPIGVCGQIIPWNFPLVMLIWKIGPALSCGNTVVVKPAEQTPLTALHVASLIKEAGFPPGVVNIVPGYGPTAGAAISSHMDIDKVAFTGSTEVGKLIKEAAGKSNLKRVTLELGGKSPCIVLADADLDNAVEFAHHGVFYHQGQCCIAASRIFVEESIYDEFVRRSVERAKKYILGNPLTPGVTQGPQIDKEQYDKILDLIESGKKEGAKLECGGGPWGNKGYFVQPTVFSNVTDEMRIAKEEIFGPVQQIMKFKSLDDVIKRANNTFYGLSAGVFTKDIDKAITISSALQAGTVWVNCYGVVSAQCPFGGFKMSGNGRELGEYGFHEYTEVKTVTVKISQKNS
Experiment: qHTS Assay for Inhibitors of Aldehyde Dehydrogenase 1 (ALDH1A1);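 for activity, negative = inhibition: plate controls were no enzyme wells and a reference inhibitor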
Conditions: Purified ALDH1A1, NADH fluorescence, propionaldehyde substrate; series mostly up to 75.3 µM; activity, negative = inhibition: at the top concentration
Potency is the fitted concentration of half-maximal effect.

Compound | activity, negative = inhibition | Potency
CC(=O)NCC(=O)N(Cc1ccco1)C1(C(=O)NC2CCCC2)CCCCC1 | -4.75% | –
CC(C)(C)OC(=O)NCCCC1=CC2=CC(=O)C(C)(OC(=O)c3ccco3)C(=O)C2=CO1 (centres undefined) | -5.63% | –
O=C(COc1cccc2ccccc12)Nc1cc(S(=O)(=O)N2CCOCC2)ccc1N1CCOCC1 | -7.3% | –
O=[N+]([O-])c1cc(Br)c(O)c(/C=N/Nc2nc3ccccc3s2)c1 | 1.2% | –
CCC(c1nnnn1Cc1ccco1)N(CCc1ccccc1)Cc1cc2cccc(C)c2[nH]c1=O (centres undefined) | – | 7.94 µM (active)
O=C(CC1NCCNC1=O)Nc1cc(Cl)cc(Cl)c1 (centres undefined) | 1.99% | –
Cc1c(O)c(Br)c(C)c(O)c1Br (tested in a mixture with another compound) | – | 1.12 µM (active)
Cc1ccc(NC(=S)N(CCN2CCCCC2)Cc2ccco2)cc1C | -9.28% | –
O=C(CC(NS(=O)(=O)c1ccc(Cl)cc1)c1ccco1)NC1CCCC1 (centres undefined) | 6.1% | –
Cc1ccc(NC(=O)C(=O)NCc2ccco2)c(C)c1 | -18% | –
Cc1c(Cl)c([N+](=O)[O-])nn1CC(=O)NCC1CCCO1 (centres undefined) | 7.79% | –
CC1COc2ccccc2N1S(=O)(=O)c1ccccc1 (centres undefined) | -0.879% | –
Cc1cccc(OCCC(=O)Nc2cc(S(=O)(=O)N3CCCCC3)ccc2N2CCOCC2)c1 | -16.5% | –
COc1ccccc1N(C)S(=O)(=O)c1ccc(Cl)c(C(=O)N2CCC(C(N)=O)CC2)c1 | 3.35% | –
CCN(CC)C(=O)CN(c1cccc([N+](=O)[O-])c1)S(=O)(=O)c1ccccc1 | 6.73% | –
Clc1cc(-c2ccc(/C=N/n3cnnc3)o2)ccc1Br | 9.2% | –
COc1ccc2[nH]c(C)c(CCN(Cc3cccs3)C(=S)Nc3ccccc3OC)c2c1 | – | 25.1 µM (active)
CC1=NCCN1S(=O)(=O)c1cccc([N+](=O)[O-])c1 | 8.77% | –
COC(=O)c1ccccc1NC(=O)CSc1nnnn1C | 2.76% | –
Cc1ccc(C(=O)c2c(NC(=O)c3ccccc3)sc(C)c2C)cc1 | – | 25.1 µM (active)
Cc1n[nH]c(=O)n1-c1ccc(C(C)C)cc1 | 9.21% | –
CCOC(=O)CNC(=O)/C(=C\c1ccc(F)cc1)NC(=O)c1ccccc1 | 16.3% | –

Compound | activity, negative = inhibition | Potency
c1ccc(-c2cc(N3CCCCC3)c3ccccc3n2)cc1 | -14.9% | –
COc1ccc(/C=C/C2=CC(C)(C)NC(=S)N2)c(OC)c1 | – | 0.708 µM (active)
CC(OC(=O)c1ccccc1OCc1ccc(Cl)cc1)C(N)=O (centres undefined) | 2.06% | –
COc1cccc(NC(=O)CC2C(=O)NCCN2C(=S)Nc2ccc(F)cc2)c1 (centres undefined) | 4.8% | –
COCc1cc(=O)[nH]c(-c2ccc(C(F)(F)F)cc2)n1 | 0.201% | –
COc1cccc(OC)c1C(=O)OCC(=O)/C(C#N)=C(\C)N | 1.21% | –
O=C(c1ccco1)N1CCN(C(=O)c2ccc(COc3ccc(F)cc3)o2)CC1 | – | 28.2 µM (active)
COc1ccc(N2CCN(Cc3ccc(Br)s3)CC2)cc1 | – | 25.1 µM (active)
C=C1c2cccc(OC)c2O[C@H](C(=O)OCC)[C@@H]1CCCCCC | -7.12% | –
Cc1cccc(N2CC(C)Cn3c2nc2c3c(=O)n(CC(=O)OCc3ccccc3)c(=O)n2C)c1 (centres undefined) | -4.85% | –
CCOC(=O)CN/C=C(\C#N)c1ccc(F)cc1 | -3.19% | –
O=C1N=C(N2CCCC2)S/C1=C\c1cccc(Br)c1 | – | 25.1 µM (active)
COC(=O)c1sc(C(F)(F)F)c(-c2ccccc2)c1S(=O)(=O)N(C)C | 1.08% | –
Cc1ccc(S(=O)(=O)CCC(=O)OCc2ccccc2)cc1 | -5.01% | –
O=C(CCc1ccccc1)NCCc1cccs1 | 2.95% | –
Cc1ccc(C(=O)N/N=C\c2cc(Br)c(Br)o2)cn1 | -1.22% | –
Oc1ccccc1N1CCN(C(=S)NCc2ccccc2)CC1 | -6.52% | –
C=C(C)C1CC=C(C)/C(=N/NC(=O)CCCNc2cccc(C)c2)C1 (centres undefined) | -6.55% | –
CC(=O)C1=C(C)NC2=C(C(=O)CC(C)(C)C2)C1C (centres undefined) | 7.86% | –
Cc1cccc2cc(CN(Cc3ccc4c(c3)OCO4)Cc3nnnn3C3CCCC3)c(=O)[nH]c12 | – | 11.2 µM (active)
COC(=O)CCCC1=CC2=CC(=O)C(C)(OC(=O)c3cccs3)C(=O)C2=CN1CC(C)C (centres undefined) | -2.57% [at 13.5 µM] | –
Cc1ccc(O)c(NC(=S)NC(=O)COc2ccc(Br)cc2)c1 | -1.2% | –

Compound | activity, negative = inhibition | Potency
CCOC(=O)CSc1nnc(CNc2nc(-c3ccccc3)cs2)n1C | -3.03% | –
CC[C@H](C)[C@@H](C(=O)N1CCNCC1)n1cc([C@@H](N)Cc2ccc(O)cc2)nn1 | -2.81% | –
COc1ccc(/C=C(\C#N)C(=O)ONC2=NCCCCC2)cc1 | – | 35.5 µM (active)
O=C(/C=C/c1cc2c(cc1Br)OCO2)NCc1ccc(Cl)cc1 | -10.2% | –
CCOc1cccc(C(=O)Nc2cnn(Cc3ccccc3)c2)c1 | – | 3.98 µM (active)
O=C1Nc2cc(Cl)c(Cl)cc2N(O)N1c1ccccc1Cl | 6.43% | –
CCOC(=O)C1=C(NC(=S)NC(=O)c2ccccc2)c2ccccc2CC1(C)C | – | 20 µM (active)
COc1cc(/C=N/NC(=O)c2ccccc2)ccc1OS(=O)(=O)c1ccccc1 | – | 14.1 µM (active)
Cc1ccc(-c2c(C)n([O-])c3c([n+]2=O)CCC3)cc1 | 5.63% | –
CC(C)N(C(=O)Cn1cc(SCC(=O)N2CCCC2)c2ccccc21)C(C)C | 4.74% | –
Nc1ccc(SCCN2C(=O)c3ccccc3C2=O)cc1 | 1.44% | –
COc1ccc(C(=O)CSc2nnc(COc3ccccc3)n2Cc2ccco2)cc1 | – | 8.91 µM (active)
CCOc1ccc(-n2c(N)c(C(=O)NCC3CCCO3)sc2=S)cc1 (centres undefined) | – | 15.8 µM (active)
OCCC1CN(Cc2ccc(Oc3ncccn3)cc2)CCN1CCc1ccccc1 (centres undefined) | -2.06% | –
CC1(C)CCCC2=C1CC1C(=O)N(c3ccccc3)C(=O)C1C2 (centres undefined) | -2.61% | –
CC1(C)CC(=O)C=C(N2CCOCC2)C1 | -1.31% | –
Cn1sc(=O)c2cc(S(=O)(=O)NC3CC3)ccc21 | – | 0.501 µM (active)
CCCCOC(=O)c1ccc(N2C(=O)CC(N3CCN(C/C=C/c4ccccc4)CC3)C2=O)cc1 (centres undefined) | – | 12.6 µM (active)
CCOC(=O)c1c(C)oc2cc(Br)c(OCC(N)=O)cc12 | 2.21% | –
CCOC(=O)c1c(N)nn(C(=O)c2ccccc2)c1-c1ccccc1 | 6.37% | –
Cc1ccc2nc(-c3ccccn3)cc(C(=O)Nc3ccc4c(c3)OCO4)c2c1 | 4.03% | –
Cc1cc(C)n2nc(C(=O)N3CCN(Cc4ccc5c(c4)OCO5)CC3)nc2n1 | 5.33% | –

Compound | activity, negative = inhibition | Potency
COc1ccc(/C=N/N=C2/C(=O)Nc3ccccc32)cc1O | -10.8% | –
C(=N/Nc1cc(N2CCOCC2)nc(N2CCOCC2)n1)/c1ccccc1 | 7.34% | –
COc1ccccc1NC(=O)/C=C/C(N)=O | – | 28.2 µM (active)
CC(=O)Oc1cccc(N2C(=O)C3CC=C(Cl)CC3C2=O)c1 (centres undefined) | -4.18% | –
C/C(=N/NC(=O)c1ccc(Br)o1)c1ccc(C)o1 | -10.1% | –
O=C(CCc1ccccc1)Nc1nn[nH]n1 | -3.34% | –
Cc1cccc(C)c1NC(=O)CCCSc1nnc(-c2ccco2)n1-c1ccccc1 | – | 25.1 µM (active)
Cc1ccc(NC(=O)CN2CCC(C(N)=O)CC2)cc1[N+](=O)[O-] | 10.7% | –
Fc1ccc(-c2csc(-c3ccc(C4SCCS4)cc3)n2)cc1F | -10.1% | –
CCOc1ccc(Cn2nnc(C(=O)NCc3ccccc3)c2N)cc1 | -9.7% | –
CCCCn1c(SCC(=O)NCCc2ccc(OC)c(OC)c2)nc2c1c(=O)n(C)c(=O)n2C | -12.7% | –
CCCC(C)C(=O)NCc1ccncc1 (centres undefined) | -0.695% | –
Oc1oc(-c2ccccc2Br)nc1/C=N/c1ccccn1 | – | 11.2 µM (active)
CC(=O)c1ccc2c(c1)OCCOCCOc1ccc(C(C)=O)cc1OCCOCCO2 | 5.45% | –
Cc1cccc(C)c1NC(=O)C1(N(C(=O)c2ccccn2)c2ccc(O)cc2)CCCCC1 | 4.63% | –
CN(Cc1ccc2nsnc2c1)Cc1nc(Cc2cccc(F)c2)no1 | -4.55% | –
CCOC(=O)c1cn(Cc2cccc(C)c2)nn1 | -9.64% | –
COc1cccc(CC2(CO)CCCN(CC3=Cc4cc(OC)ccc4OC3)C2)c1 (centres undefined) | -12.6% | –
Nc1nc(NC(=O)/C=C/c2ccc(F)cc2)nn1-c1ccccc1 | 11.2% | –
O=C(NCc1ccco1)c1cc2sccc2n1Cc1ccc(F)cc1 | -10.9% | –
COc1ccc([N+](=O)[O-])cc1NC(=O)CC1SC(=Nc2cccc(C)c2C)N(/N=C(\C)c2ccc(C)cc2)C1=O (centres undefined) | -1.71% | –
O=C(/C=C/c1cccs1)NCc1cccnc1 | -3.64% | –

Compound | activity, negative = inhibition | Potency
CC(=O)Nc1ccc(S(=O)(=O)N(C)c2ccc(OCC(=O)OCC(=O)N3CCCCC3)cc2)cc1 | -2.1% | –
O=C(NCc1ccc2c(c1)OCO2)C1CCCN(S(=O)(=O)c2cccs2)C1 (centres undefined) | -11.1% | –
Cc1cc(C)nc(NC(=O)Nc2ccccc2C(F)(F)F)n1 | – | 35.5 µM (active)
O=S(=O)(Nc1ccccn1)c1cccc(S(=O)(=O)c2ccc(Cl)cc2)c1 | -14.8% | –
COc1ccc(S(=O)(=O)N2CCC(C(=O)OCC(=O)c3ccccc3)CC2)cc1[N+](=O)[O-] | -0.868% | –
Cn1c(NN)nc2sc3c(c2c1=O)CCC3 | -9.42% | –
CCOC(=O)C1CCCN(C(=O)CN(c2ccc(OC)cc2)S(=O)(=O)c2c(C)noc2C)C1 (centres undefined) | 1.65% | –
COc1ccc(CNC(=O)CN2CCC(n3nnc4cc(F)ccc43)CC2)cc1 | 2.04% | –
COc1ccc(S(=O)(=O)N2CCOCC2)cc1NC(=O)CSc1ncnc2ccccc12 | 1.11% | –
O=C(CSc1nnc(-c2cccs2)n1-c1ccccc1)NCc1ccco1 | 1.5% | –
CSCC(NS(=O)(=O)c1ccc(C)cc1)C(=O)O (centres undefined) | 0.012% | –
Cn1c(CC2Sc3ccccc3NC2=O)nnc1SCC(=O)c1ccc(Cl)cc1 (centres undefined) | – | 3.98 µM (active)
O=C(O)/C=C\C(=O)Nc1ccc(OCc2ccccc2)cc1 | – | 25.1 µM (active)
CC(C)C(=O)Nc1cccc(NC(=S)NC(=O)C(c2ccccc2)c2ccccc2)c1 | – | 25.1 µM (active)
COc1ccc(OC)c(S(=O)(=O)Nc2cccc(-c3ccc4nncn4n3)c2)c1 | 0.157% | –
CC(C)c1csc(CN2CCC(CO)(Cc3ccccc3)CC2)n1 | 15% | –
CC(=O)c1nc(N2C(=O)C3CC=C(C)CC3C2=O)sc1C (centres undefined) | – | 2.51 µM (active)
CCOC(=O)c1sc(NC(=O)CSc2n[nH]c(CC)n2)nc1C | -0.18% | –
O=C(Nc1ccn(Cc2ccccc2)n1)c1n[nH]c([N+](=O)[O-])c1Cl | -1.46% | –
C=CCOC(=O)c1ccccc1C(=O)OCC=C | -5.89% | –
CC(C)c1nccn1S(=O)(=O)c1cc([N+](=O)[O-])ccc1Cl | 2.6% | –
